Laboratory results from ChEMBL document CHEMBL3988442, “University of Dundee, Small-Polar-MMV Screening Library” (2021).
Among all 48,000 compounds or so, about 13,000 (27%) showed an effect of 50% or more. The list shows a part of the results.

tested on: Wolbachia pipientis; experiment: Anti-Wolbachia Cell-Based Screen; format: functional; set-up: scale not given: in the data most compounds retested in dose-response had high values; conditions: 5 µM

Row | SMILES | Percent Effect [%]
1 | COCc1ncn2c1CN(C(=O)c1cnc3ccccc3c1)CC2 | 79.69
2 | CC(C)CN1CCc2[nH]cnc2C12CCN(C(=O)c1ccnn1C)CC2 | -2.92
3 | Cc1nnc(CN2CCN(Cc3nccn3C)CC2)n1C | -10.76
4 | COc1ccc(CN2CCCC3(CC2)CNC(=O)O3)cc1OC (configuration not stated) | 1.159
5 | COCCC1(CO)CCCN(CCCc2ccccc2)C1 (configuration not stated) | -2.01
6 | CCCC(=O)Nc1sc(C(=O)OCC)c(C)c1C#N | 10.62
7 | O=C(Nc1cc(C2CCOCC2)[nH]n1)c1cscn1 | -9.479
8 | CCC(CO)N(Cc1cccc(-n2cccn2)c1)Cc1cccs1 (configuration not stated) | 3.193
9 | CCN(CC)C(=O)CCNC(=O)c1c[nH]c2ccc(OC)cc12 | 24.42
10 | COCCn1c2c(ccc1=O)CC(NCc1cnn(C)c1)CC2 (configuration not stated) | 90.26
11 | Cc1cccc(C(C(=O)N(C)Cc2ccon2)N(C)C)c1 (configuration not stated) | 3.369
12 | O=C(C1CCOCC1)N1CCN2C(=O)N(Cc3ccc(F)cc3)C[C@H]2C1 | -6.376
13 | O=C(CSc1ccc2c(c1)OCCO2)NS(=O)(=O)c1ccccc1Br | -0.599
14 | COc1ccc(CN2C[C@@H]3CCCO[C@@H]3[C@H](NC(=O)CC3CC3)C2)cc1 | -5.236
15 | Cc1cccnc1NC(=O)c1ccc(-n2cncn2)nn1 | -9.23
16 | CC(C)(C)c1nnc(CN2CCN(CC(O)c3ccccc3)CC2)o1 (configuration not stated) | -4.717
17 | CC(C)N(C)Cc1cc(=O)n2c(n1)CN(C(=O)c1cnccn1)CCC2 | 114.9
18 | COc1ccccc1C(=O)NCc1n[nH]c(C)n1 | 3.11
19 | CC(C)N(C)CCNC(=O)N(C)CC1CCOCC1 | -11.44
20 | Cc1oc(C(=O)O)cc1S(=O)(=O)Nc1cc(Br)ccc1F | 94.97
21 | COCCN1C(=O)CCC12CCN(c1ncc(F)cn1)CC2.O=C(O)C(F)(F)F | 4.325
22 | Cc1nn(C)c(Cl)c1C1CCCN1C(=O)c1ccncc1 (configuration not stated) | 76.23
23 | CC(C)Oc1ccc(C(=O)Nc2nncs2)cn1 | -3.461
24 | CC1(c2ccccc2)CCC(=O)N(CC2(N3CCOCC3)CCCC2)C1 (configuration not stated) | -0.1352
25 | Cc1nnc(NC(=O)NCc2ccc(C)n2C)s1 | 1.794

Row | SMILES | Percent Effect [%]
26 | CSCC(CCO)Nc1cccc(C(F)(F)F)n1 (configuration not stated) | -4.466
27 | Cc1ccn(CCC(=O)NC(C)Cc2ccco2)n1 (configuration not stated) | 108
28 | Cc1ccccc1-c1cc(C(=O)N2CCn3c(C)nnc3C2)[nH]n1 | -2.104
29 | COc1ccc(-c2cccc(-c3ccn(CCCN(C)C)n3)c2)nn1 | -20.49
30 | Cn1ncc2c1C(COCC1CC1)CN(CC1CC1)C2 (configuration not stated) | 3.494
31 | Cc1cc(=O)[nH]c(SC(C)C(=O)N2CCC(c3ncc[nH]3)CC2)n1 (configuration not stated) | -1.396
32 | COc1cccc(-c2nc(CNC(C)Cn3cccn3)cs2)c1 (configuration not stated) | 12.67
33 | c1cnc(N2CCCn3c(nnc3Cn3cccn3)C2)nc1 | 3.271
34 | CS(=O)(=O)N1CCN(C(=O)c2cccc(Cl)c2)CC2(CNC(=O)C2)C1 (configuration not stated) | 2.79
35 | CCOc1ccc(C(=O)NC2CC2)cc1C | -6.669
36 | Cc1nnc([C@H]2CCN(CCCc3ccccc3)C2)o1 | -2.923
37 | O=C(Cn1cccc2oc(=O)nc1-2)NCC1Cc2ccccc2O1 (configuration not stated) | -3.762
38 | CC(C)CNC(=O)c1nc2c(s1)CCN(C(=O)c1ccc(Cl)cc1)CC2 | -4.208
39 | CCn1c(CC2CCN(C(=O)C3CNCCO3)CC2)nn(C)c1=O (configuration not stated) | -6.283
40 | COc1ccc(C)cc1NC(=O)CNc1ccn(CC(N)=O)n1 | -13.27
41 | CCN(CC)CC[C@H]1CN(C(=O)CC(C)(C)C)CC[C@H]1CC(=O)O | -10.9
42 | Cn1ccc(C(=O)N2CCCC(Cc3cccc4ncccc34)C2)n1 (configuration not stated) | -23.19
43 | O=C(C1CN(c2ncc(F)cn2)CC12CCOCC2)N1CCOCC1 (configuration not stated) | -0.101
44 | CN(C(=O)Cc1coc(-c2ccccc2)n1)C1(C#N)CCC1 | 4.147
45 | CC(C)OC(=O)N1C[C@H]2CC[C@@H]1CN(C(=O)c1ccccn1)C2 | 1.179
46 | CCc1nnc(CN(CC)C(=O)C(C)n2ccnc2C(C)C)o1 (configuration not stated) | 83.87
47 | Cc1ncc(COc2ccc(N(C)S(C)(=O)=O)cc2)s1 | -0.05196
48 | CCOc1ccnc(N2CCN(C(=O)CCc3ccsc3)CC2)n1 | 8.96
49 | Cc1ccccc1N1CCN(C(=O)c2cccnc2-n2cncn2)CC1 | 25.7
50 | CC(=O)N1CCCC(c2cccc(-n3ccnc3)n2)C1 (configuration not stated) | 108.7

Row | SMILES | Percent Effect [%]
51 | N#Cc1ncn(CCC(=O)Nc2ccc(Cl)cc2F)n1 | 11.11
52 | Cc1cnc(C(=O)N2CCCC(n3ccnc3C)C2)cn1 (configuration not stated) | 4.379
53 | COC(=O)CCNC(=O)c1ccc(NC(=O)N(C)CC(C)C)cc1 | 21.34
54 | CC(C)C(=O)N1CCN(c2cc(N(C)C)cnn2)CC1 | 9.778
55 | CC(Cc1cn(CCc2nc(N)cc(O)n2)nn1)c1ccccc1 (configuration not stated) | 116.8
56 | CN(C)c1nc2c(c(=O)[nH]1)Cc1ccccc1OC2 | -4.691
57 | COC(=O)N1CCCC(C(=O)N2CCCCC2)C1 (configuration not stated) | -8.373
58 | O=C(Nc1ccc2occc2c1)N1CCCC(O)(CO)CC1 (configuration not stated) | -15.39
59 | c1ccc(-c2noc(C3CCN(CCn4cccn4)CC3)n2)cc1 | 4.986
60 | COCc1nc(C(=O)N2CCCC2c2c(C)nn(C)c2C)cs1 (configuration not stated) | 3.792
61 | O=C(NCc1csc(-c2cccs2)n1)C1NCCc2[nH]cnc21 (configuration not stated) | -2.948
62 | Cc1nn(C2CCCCC2)c2nc(C(C)(C)CN3CCOCC3)[nH]c12 | 104.5
63 | CCn1ccnc1CN1CCCN(CC2CC2)C(C(C)C)C1 (configuration not stated) | -2.193
64 | COc1ccnc(NCc2ccccc2Cn2cccn2)n1 | 13.47
65 | CN(Cc1ccco1)C(=O)C1CSCN1C(=O)c1cccs1 (configuration not stated) | 104.7
66 | Cc1nn(C)c(Cl)c1C1CCCN1C(=O)c1nccnc1N (configuration not stated) | -5.243
67 | NS(=O)(=O)c1cnc(NCC2(c3cccc(F)c3)CCOCC2)s1 | -14.69
68 | Cc1noc(C)c1CN(C)C(=O)C1CCCN1S(N)(=O)=O (configuration not stated) | 1.482
69 | Cc1cc(C)n(CC(C)NCc2cnc3c(C)cccn23)n1 (configuration not stated) | -11.8
70 | O=C1CN(c2ccc(CNC(=O)c3ccc[nH]3)cc2F)CCN1 | 1.628
71 | CCCS(=O)(=O)N1CCC2(CC1)CN(CC1CCOC1)c1ccccc12.O=C(O)C(F)(F)F (configuration not stated) | 105.4
72 | CCC(C)(NCC(=O)N(c1ccccc1)C(C)C)c1nc(C)cs1 (configuration not stated) | -6.604
73 | CC(C)C(NCc1ccc(Cn2cncn2)cc1)c1ccc(F)cn1 (configuration not stated) | 90.96
74 | COc1ccc2c(c1)CCN(Cc1cscn1)CC2 | -16.58
75 | Cc1c[nH]nc1C1CCCN1Cc1ccncc1 (configuration not stated) | 100.6

Row | SMILES | Percent Effect [%]
76 | CC(C)(C)c1cc(C[C@H]2CNCC[C@H]2CC(=O)NC2CCCCC2)no1 | 10.2
77 | COc1cccc(N2CCN(CC(O)c3cc(C)sc3C)CC2)c1 (configuration not stated) | -7.346
78 | O=C(O)CNC(=O)Cc1csc(-c2cccc(Cl)c2)n1 | 95.07
79 | CO[C@@H]1CN(c2ccccc2)S(=O)(=O)[C@@]12CCNC2 | 127.8
80 | Cc1cc(NCc2cc3n(n2)CCCN(C(=O)N(C)C)C3)ncn1 | -7.228
81 | CCCNC(=O)c1ncn2c1CN(CC(C)C)S(=O)(=O)c1ccccc1-2 | 51.12
82 | C[C@]1(O)CN(Cc2ncc[nH]2)CC[C@@H]1Oc1cccc(F)c1 | 143.6
83 | COc1ccc(Oc2nccnc2C2CCN(C(C)=O)CC2)cc1 | 88.85
84 | CCc1cnc2c(c1Nc1ccncc1)c(=O)n(C)c(=O)n2C | 1.173
85 | Cc1cnn(CC(=O)NCC2(O)CCCc3ccccc32)c1 (configuration not stated) | -1.481
86 | CC(C)N1CCN(C(=O)C(C)n2cncn2)CC1 (configuration not stated) | 90.2
87 | CCn1c(C)cc(C(=O)NCc2ccc(CS(C)(=O)=O)cc2)c1C | 4.177
88 | O=C(O)C(F)(F)F.O=C(O)C(F)(F)F.O=C(c1cccnc1)N1CC[C@H](OCC2CC2)[C@@H]1Cc1cccnc1 | -13.6
89 | CC(=O)Nc1nc(CN2CCCCC2Cn2cncn2)cs1 (configuration not stated) | 101
90 | O=C(O)C(F)(F)F.O=C(c1ccncc1F)N1CC[C@@H]2OC(COCC3CC3)CC[C@@H]21 (some centres not stated) | 97.57
91 | COCCO[C@H]1CCN(Cc2cccnc2)[C@H]1Cc1cccnc1.O=C(O)C(F)(F)F.O=C(O)C(F)(F)F.O=C(O)C(F)(F)F | 107.4
92 | Cc1nnc(SCCNC(=O)CC2CCc3ccccc32)s1 (configuration not stated) | -7.078
93 | CNC(=O)C1CN(c2ccc(F)cc2)CCN1.Cl (configuration not stated) | 158.3
94 | CC(C)(O)C1CCCN(C(=O)Nc2nc(-c3ccccc3)ns2)C1 (configuration not stated) | -3.959
95 | Cc1nc(CN2CCOC(CNc3cccnn3)C2)oc1C (configuration not stated) | 3.025
96 | CN(C)C(=O)CN1CCOCC2(C1)CN(c1ncc(F)cn1)CCO2.O=C(O)C(F)(F)F (configuration not stated) | 98.39
97 | Cc1[nH]nc(CCC(=O)NCC2CCCN(C3CCCC3)C2)c1C (configuration not stated) | 91.65
